Test results from paper PMC4336329 (PLoS ONE, 2015).
The whole screen tested about 310,000 compounds, of which about 14,000 (4.5%) showed an effect of 50% or more. Effects have a minus sign here. Only a selection was taken, and strong results are over-represented in it overall.

What follows are compounds tested against human ether-à-go-go-related gene (hERG) potassium channel (human, UniProt Q12809) (assay: primary screen, population patch clamp on CHO cells stably expressing hERG; higher = less effect of the substance).
Sequence of human ether-à-go-go-related gene (hERG) potassium channel (Q12809 whole entry, looked up): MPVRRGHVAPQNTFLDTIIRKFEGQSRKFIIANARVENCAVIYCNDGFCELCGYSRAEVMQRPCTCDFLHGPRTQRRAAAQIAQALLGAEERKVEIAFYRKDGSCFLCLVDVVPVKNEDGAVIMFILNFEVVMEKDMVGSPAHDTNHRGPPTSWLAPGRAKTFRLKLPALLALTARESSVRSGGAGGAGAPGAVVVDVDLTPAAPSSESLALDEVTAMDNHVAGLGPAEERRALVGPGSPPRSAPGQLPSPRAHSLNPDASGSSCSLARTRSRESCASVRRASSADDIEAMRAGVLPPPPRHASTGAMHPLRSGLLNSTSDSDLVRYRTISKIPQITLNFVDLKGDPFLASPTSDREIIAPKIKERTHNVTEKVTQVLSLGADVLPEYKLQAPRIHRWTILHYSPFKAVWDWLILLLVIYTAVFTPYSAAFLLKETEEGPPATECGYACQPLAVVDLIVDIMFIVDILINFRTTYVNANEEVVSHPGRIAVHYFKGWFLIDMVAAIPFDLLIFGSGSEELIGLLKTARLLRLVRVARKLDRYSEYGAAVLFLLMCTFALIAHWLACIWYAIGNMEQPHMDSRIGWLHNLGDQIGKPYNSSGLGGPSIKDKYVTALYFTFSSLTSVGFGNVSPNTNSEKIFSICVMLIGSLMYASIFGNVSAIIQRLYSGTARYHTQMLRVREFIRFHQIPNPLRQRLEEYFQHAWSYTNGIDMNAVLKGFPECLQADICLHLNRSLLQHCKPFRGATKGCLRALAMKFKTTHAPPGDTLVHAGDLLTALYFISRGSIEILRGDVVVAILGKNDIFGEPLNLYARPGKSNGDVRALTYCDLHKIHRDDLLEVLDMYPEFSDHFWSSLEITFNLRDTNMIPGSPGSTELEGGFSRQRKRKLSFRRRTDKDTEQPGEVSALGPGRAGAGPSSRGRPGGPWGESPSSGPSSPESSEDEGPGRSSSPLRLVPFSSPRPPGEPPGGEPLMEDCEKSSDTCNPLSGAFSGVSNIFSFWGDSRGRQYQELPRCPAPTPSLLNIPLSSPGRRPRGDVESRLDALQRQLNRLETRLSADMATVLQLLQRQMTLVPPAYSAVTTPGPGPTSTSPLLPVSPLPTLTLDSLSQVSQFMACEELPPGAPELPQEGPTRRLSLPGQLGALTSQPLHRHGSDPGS
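Note: peak tail current of the secondary pulse compared with the same well before compound.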

Row | SMILES | hERG current change (%, negative = inhibition) at 10uM [%]
1 | CCN1CCN(CCCNC(=O)c2cc3c(=O)oc4ccc(C)cc4c3s2)CC1 | -19.1
2 | CCOc1ccc(Cc2c(C)[nH]c3ccc(C(=O)O)cc3c2=S)cc1 | -9.2
3 | COc1ccc(-c2nn(-c3ccccc3)cc2C2CC(c3cccs3)=NN2C(=O)CCCC(=O)O)cc1 (centres unmarked) | 17.9
4 | O=C(CN1CCN(c2ncccn2)CC1)NCc1ccc2c(c1)OCO2 | 20.4
5 | CCN(CC)CCNC(=O)c1cc(Sc2nnc(C)s2)nc2ccccc12 | -45.3
6 | O=C(Cc1ccccc1F)NC1CCCN(Cc2ccc(Cl)cc2)C1 (centres unmarked) | -33.7
7 | CCOC(=O)Nc1ccc2c(c1)N(C(=O)CN1CCN(C)CC1)c1ccccc1S2.Cl | -64.4
8 | Cc1ccc2cc3cc(C(=O)NCCCN4CCCCCC4)oc3nc2c1 | -50.6
9 | NC(=O)c1sc2cc(C(F)(F)F)cnc2c1-c1ccccc1 | 15.5
10 | Cc1ccc(C(=O)N2CCN(c3ccc(C(F)(F)F)cn3)CC2)cc1 | -0.62
11 | CCC(=O)N(CCC(c1ccccc1)c1ccco1)Cc1cccs1 (centres unmarked) | -15.9
12 | O=C(CCCc1ccccc1)NCCCc1ccccc1 | -10.9
13 | CC(C)CN1CCN(CCCc2ccccc2)C(CCO)C1 (centres unmarked) | -35.5
14 | CC(C)CCNC(=O)c1cc(-c2ccco2)nc2ccccc12 | 6.45
15 | CCN(CC)CC(=O)N1c2ccccc2Sc2ccccc21 | 1.42
16 | COc1ccc(C2CC(c3cccs3)=NN2C(=O)CN2CCCCC2)cc1 (centres unmarked) | -71.9
17 | CC(C)(C)C(=O)O/N=C(\N)c1ccc([N+](=O)[O-])s1 | 20.7
18 | Cc1cccn2c(=O)nc(SCC(=O)N3CCOCC3)nc12 | 9.72
19 | Cc1ccc(N=C2S/C(=C/c3cccc(OCC(=O)O)c3)C(=O)N2C)cc1C | 20.5
20 | O=C(C1CCN(S(=O)(=O)c2ccc(-n3cnnn3)cc2)CC1)N1CCN(c2ccccc2)CC1 | -35.7
21 | O=C(CCC(=O)NNC(=O)c1ccc([N+](=O)[O-])cc1)NCc1ccccc1 | 10.9

Row | SMILES | hERG current change (%, negative = inhibition) at 10uM [%]
22 | COC(=O)c1sccc1NC(=O)c1c(C)c(-c2cccc(Cl)c2)nc2ccccc12 | 16.7
23 | Cc1cccc(NC(=O)CSc2nc3ccccc3c3nc(CCc4c(C)n[nH]c4C)nn23)c1 | -9.44
24 | Fc1ccc(C[n+]2c(-c3ccccc3)cc(-c3ccccc3)cc2-c2ccccc2)cc1.[O-][Cl+3]([O-])([O-])[O-] | -71.5
25 | COc1ccc2c(C(=O)c3ccc(C)cc3)n(CCCC(N)=O)[n+]([O-])c2c1 | -44.2
26 | Cc1ccc(-c2nc(CNC(=O)c3ccco3)cs2)cc1 | -13.6
27 | O=Cc1cccc(OC(=O)Nc2ccccc2)c1 | 6.95
28 | O=C(CSc1cccc[n+]1[O-])Nc1cccc(S(=O)(=O)NC2=NCCCCC2)c1 | 54.8
29 | CC(C)c1ccc(NC(=O)CSc2nc(=O)n(CCCN3CCOCC3)c3c2CCC3)cc1 | -51.3
30 | O=C(COc1ccccc1Cl)N1CCN(c2ccc([N+](=O)[O-])c(N3CCOCC3)c2)CC1 | -25.7
31 | CC(=O)NCCn1c(C)cc2ccccc21 | -55.1
32 | Cc1ccc(/C=N/NC(=O)COc2ccccc2-c2ccccc2)cc1 | -3.49
33 | CCOc1ccccc1NC(=O)CN1CCC(C(=O)c2ccc(F)cc2)CC1 | -20.9
34 | CCn1ncc(C2=NOC(C(=O)Nc3c(C)nn(Cc4ccc(F)cc4)c3C)C2)c1C (centres unmarked) | 10.3
35 | Cn1c(-c2ccccc2)cnc1SCC(=O)N1CCCc2ccccc21 | -27.9
36 | Br.O=C(CN1CCCCC1)c1cccc(Br)c1 | 7.58
37 | CN(C)S(=O)(=O)c1cccc(C(=O)NCC(=O)NC2CCN(Cc3ccccc3)CC2)c1 | 3.32
38 | COc1ccc(CC(=O)Oc2ccc(C)cc2Br)cc1OC | 3.25
39 | COCC1CCN(Cc2nc(COc3ccccc3)no2)C1 (centres unmarked) | 12.3
40 | N/C(=N\N=C\c1ccnc2ccccc12)SC1CC(=O)N(c2ccc(Br)cc2)C1=O (centres unmarked) | 0.637
41 | CN(/N=C/c1ccncc1)c1cnc2ccccc2n1 | 19.3
42 | COc1ccc(NS(=O)(=O)c2cc(-c3cnc(C4CC4)o3)ccc2C)cc1 | 6.02

Row | SMILES | hERG current change (%, negative = inhibition) at 10uM [%]
43 | CN(Cc1nc(-c2ccccc2)no1)C(=O)c1ccc2c(c1)OCO2 | -20.5
44 | CCc1nn(CC(=O)NCCCN2CCOCC2)c(=O)c2cc3sccc3n12 | 16.2
45 | CC1CCN(S(=O)(=O)c2ccc3[nH]c(=O)ccc3c2)CC1 | -5.5
46 | CCOc1ccc(NC(=O)CN2CCN(CC(=O)Nc3ccc(F)c(F)c3)CC2)cc1 | -78.3
47 | CCn1cc(C(=O)NC2CCCCCC2)c(=O)c2ccc(C)nc21 | -4.88
48 | Cn1c2ccccc2c(=O)c2c(=O)n(C3CCCCC3)c(-c3cccs3)nc21 | -66.1
49 | COc1ccc(N(C(=O)c2ccco2)C(C(=O)NC2CCCC2)c2ccncc2)cc1OC (centres unmarked) | 5.24
50 | CC(=O)c1ccc(N2CCN(C(=O)C3CCCN(c4ncnc5c4nc4n5CCCCC4)C3)CC2)cc1 (centres unmarked) | -75.4
51 | O=C(COc1ncnc2ccccc12)Nc1ccc(Cl)c(S(=O)(=O)N2CCOCC2)c1 | -13.5
52 | COc1ccc(C(CNS(=O)(=O)c2ccccc2)N2CCN(C)CC2)cc1 (centres unmarked) | -35.7
53 | CC(NC(=O)COC(=O)/C=C/c1cccc(C(F)(F)F)c1)c1ccccc1 (centres unmarked) | 15.2
54 | COc1ccc(NC(=O)CCC(=O)Nc2nnc(CC(C)C)s2)cc1Cl | 20
55 | O=C(O)C(=O)O.OC(CNCc1ccc(Cl)cc1)COc1ccccc1 (centres unmarked) | -41.9
56 | Cc1ccc(Nc2nc3ccccc3c(=O)s2)cc1C | 6.94
57 | COc1ccc(/C=C(/NC(=O)c2ccc(Br)cc2)C(=O)N2CCOCC2)cc1 | 5.5
58 | Cc1ccccc1C(=O)c1cccn1CC(=O)NCCCN1CCc2ccccc2C1 | -78.6
59 | CCCCn1nnc(NC(=O)c2ccc(-c3cccc(Cl)c3)o2)n1 | -40.8
60 | CSc1ccc(NC(=O)CC(C)=O)cc1 | -21.3
61 | O=C(CN1C(=O)S/C(=C\c2ccccc2)C1=O)NCCCn1ccnc1 | -23.4
62 | O=C(Cc1ccccc1)Nc1ccc(C(=O)NCc2ccccc2)cc1 | 11.2
63 | O=C1c2ccccc2C(=O)c2c1cccc2N1CCOCC1 | -30.4

Row | SMILES | hERG current change (%, negative = inhibition) at 10uM [%]
64 | COc1ccc(CCNC(=O)CCC(=O)N2CCN(S(=O)(=O)c3ccccc3)CC2)cc1OC | 4.4
65 | Cc1cc(C(=O)Nc2nnc(C3CCCCC3)s2)cs1 | -5.46
66 | COCC(C)N=C1NN=C(c2cc(C)n(Cc3ccccc3Cl)c2C)CS1 (centres unmarked) | -9.9
67 | O=C(CSc1nnc(CNC(=O)c2ccco2)o1)c1ccccc1 | 4.14
68 | C=CCc1cccc(/C=N/NC(=O)CNc2ccccc2)c1O | -2.16
69 | C=CCn1c(SCC(=O)N(CC)C2CCS(=O)(=O)C2)nnc1-c1ccccc1 (centres unmarked) | -2.7
70 | O=C1N(Cc2cccnc2)C[C@@H]2C[C@@H](c3ccccc3C(F)(F)F)N3CCC[C@@]123 | -11.2
71 | Cc1cccc(NC(=S)N(CCN2CCOCC2)Cc2cc3cc4c(cc3[nH]c2=O)OCCO4)c1 | -3.3
72 | CCCCn1c(CCNC(=O)CC)nc2ccccc21 | -11.2
73 | CCOc1ccc(CSC(=N)N)cc1[N+](=O)[O-].Cl | -65.5
74 | OCCC1CN(Cc2ccc3c(c2)CCO3)CCN1Cc1ccc(F)cc1 (centres unmarked) | -72.9
75 | CC(=O)Nc1ccc(C2CN(C)CC2C(=O)c2ccc(Cl)cc2)cc1 (centres unmarked) | -31.8
76 | NC(=S)N/N=C1\c2ccccc2-c2c(C(=O)O)cccc21 | 12.7
77 | N#Cc1ccc(NCCc2ccccn2)c([N+](=O)[O-])c1 | -74
78 | CCc1ccc(NC(=O)NCC2CCN(Cc3cccc(Cl)c3)CC2)cc1 | -82.9
79 | Cc1nn(-c2cc(Cl)ccc2Cl)c(C)c1C(=O)O | 13.2
80 | CCOc1ccc(S(=O)(=O)N2CCOCC2)cc1NC(=O)CSCC(=O)Nc1cccc(C)c1 | -11.4
81 | CCOC(=O)c1cnn2c(N)c(C#N)cnc12 | 13.9
82 | CCOC(=O)C1CCCN(C(=O)c2ccc(-c3ccc([N+](=O)[O-])cc3)o2)C1 (centres unmarked) | -56.1
83 | O=C(c1ccc([N+](=O)[O-])cc1[N+](=O)[O-])N1CCCC1 | 5.62
